Assay [1] has as its target RAC-alpha serine/threonine-protein kinase (Homo sapiens) (UniProt P31749). Conditions: at 0.1 µM.
For assay [2] the target is unchanged. The note with it: at 1 µM.
Assay [3] concerns the target RAC-beta serine/threonine-protein kinase (Homo sapiens) (UniProt P31751). Conditions: at 0.1 µM.
The target is the same in assay [4]. The note with it: at 1 µM.
The target in assay [5] is RAC-gamma serine/threonine-protein kinase (Homo sapiens) (UniProt Q9Y243). Conditions: at 0.1 µM.
For assay [6] the target is unchanged. Conditions: at 1 µM.
Assay [7] has as its target G protein-coupled receptor kinase 6 (Homo sapiens) (UniProt P43250). Conditions: at 0.1 µM.
The target is the same in assay [8]. Conditions: at 1 µM.
Assay [9] has as its target T1, Rhodopsin kinase GRK7 (Homo sapiens) (UniProt Q8WTQ7).
T1 sequence (whole entry): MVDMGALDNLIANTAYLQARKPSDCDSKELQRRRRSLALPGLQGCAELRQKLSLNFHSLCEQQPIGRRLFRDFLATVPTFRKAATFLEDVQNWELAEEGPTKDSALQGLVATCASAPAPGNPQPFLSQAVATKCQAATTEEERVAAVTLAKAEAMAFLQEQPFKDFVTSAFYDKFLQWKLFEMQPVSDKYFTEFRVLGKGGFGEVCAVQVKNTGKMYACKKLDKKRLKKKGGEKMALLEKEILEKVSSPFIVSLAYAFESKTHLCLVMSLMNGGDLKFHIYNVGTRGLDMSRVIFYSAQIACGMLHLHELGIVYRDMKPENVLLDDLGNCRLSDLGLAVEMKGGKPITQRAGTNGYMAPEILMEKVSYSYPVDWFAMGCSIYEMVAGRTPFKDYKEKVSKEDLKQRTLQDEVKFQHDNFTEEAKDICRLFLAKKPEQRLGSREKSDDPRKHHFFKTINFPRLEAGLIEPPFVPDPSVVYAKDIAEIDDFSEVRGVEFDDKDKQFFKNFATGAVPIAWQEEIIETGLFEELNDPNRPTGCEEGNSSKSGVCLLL
The note with it: at 0.1 µM.

In assay [10] the target is T1, Rhodopsin kinase GRK7 (Homo sapiens). Conditions: at 1 µM.
In assay [11] the target is Serine/threonine-protein kinase MRCK alpha (Homo sapiens) (UniProt Q5VT25). Conditions: at 0.1 µM.
Assay [12] has the same target. The note with it: at 1 µM.
In assay [13] the target is Serine/threonine-protein kinase MRCK beta (Homo sapiens) (UniProt Q9Y5S2). The note with it: at 0.1 µM.
For assay [14] the target is unchanged. The note with it: at 1 µM.
Assay [15] has as its target Ribosomal protein S6 kinase alpha-5 (Homo sapiens) (UniProt O75582). The note with it: at 0.1 µM.
Assay [16] shares this target. Conditions: at 1 µM.
In assay [17] the target is Ribosomal protein S6 kinase alpha-4 (Homo sapiens) (UniProt O75676). The note with it: at 0.1 µM.
The target is the same in assay [18]. Conditions: at 1 µM.
For assay [19], the target named is Ribosomal protein S6 kinase beta-1 (Homo sapiens) (UniProt P23443). The note with it: at 0.1 µM.
The target is the same in assay [20]. The note with it: at 1 µM.

Sequence of Ribosomal protein S6 kinase alpha-4 (Homo sapiens) (O75676 whole entry, looked up): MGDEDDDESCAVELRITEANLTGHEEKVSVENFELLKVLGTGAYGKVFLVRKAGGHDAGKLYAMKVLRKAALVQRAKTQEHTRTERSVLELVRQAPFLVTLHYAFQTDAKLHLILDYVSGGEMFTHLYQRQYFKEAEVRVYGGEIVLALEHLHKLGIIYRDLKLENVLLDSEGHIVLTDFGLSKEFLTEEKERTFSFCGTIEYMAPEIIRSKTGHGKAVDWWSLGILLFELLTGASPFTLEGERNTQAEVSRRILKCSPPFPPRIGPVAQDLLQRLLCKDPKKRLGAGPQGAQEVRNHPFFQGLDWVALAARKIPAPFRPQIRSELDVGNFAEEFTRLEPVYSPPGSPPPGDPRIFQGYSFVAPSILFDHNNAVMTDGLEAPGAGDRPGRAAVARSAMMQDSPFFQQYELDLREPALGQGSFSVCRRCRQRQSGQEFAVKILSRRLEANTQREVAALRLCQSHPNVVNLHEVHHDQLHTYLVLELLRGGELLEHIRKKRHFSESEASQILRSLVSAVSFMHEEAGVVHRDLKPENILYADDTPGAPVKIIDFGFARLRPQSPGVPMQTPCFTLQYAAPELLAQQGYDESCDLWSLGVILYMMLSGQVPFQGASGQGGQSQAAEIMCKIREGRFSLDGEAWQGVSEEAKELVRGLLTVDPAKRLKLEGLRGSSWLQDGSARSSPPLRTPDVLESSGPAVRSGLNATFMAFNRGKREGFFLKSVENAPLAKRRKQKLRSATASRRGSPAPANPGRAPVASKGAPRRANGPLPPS
Sequence of RAC-alpha serine/threonine-protein kinase (Homo sapiens) (P31749 whole entry): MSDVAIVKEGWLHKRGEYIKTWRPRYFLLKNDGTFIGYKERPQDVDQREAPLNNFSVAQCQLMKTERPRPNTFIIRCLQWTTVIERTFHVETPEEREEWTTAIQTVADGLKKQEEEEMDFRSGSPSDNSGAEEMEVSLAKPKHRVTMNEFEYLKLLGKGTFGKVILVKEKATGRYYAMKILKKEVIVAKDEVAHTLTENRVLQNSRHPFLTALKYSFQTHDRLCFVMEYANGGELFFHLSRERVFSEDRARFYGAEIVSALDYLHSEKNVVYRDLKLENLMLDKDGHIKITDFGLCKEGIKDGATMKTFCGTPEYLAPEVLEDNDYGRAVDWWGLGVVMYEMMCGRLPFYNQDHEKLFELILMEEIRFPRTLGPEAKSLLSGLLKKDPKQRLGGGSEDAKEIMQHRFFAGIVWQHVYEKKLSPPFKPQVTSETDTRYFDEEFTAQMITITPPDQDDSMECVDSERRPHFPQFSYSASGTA
Sequence of RAC-beta serine/threonine-protein kinase (Homo sapiens) (P31751 whole entry): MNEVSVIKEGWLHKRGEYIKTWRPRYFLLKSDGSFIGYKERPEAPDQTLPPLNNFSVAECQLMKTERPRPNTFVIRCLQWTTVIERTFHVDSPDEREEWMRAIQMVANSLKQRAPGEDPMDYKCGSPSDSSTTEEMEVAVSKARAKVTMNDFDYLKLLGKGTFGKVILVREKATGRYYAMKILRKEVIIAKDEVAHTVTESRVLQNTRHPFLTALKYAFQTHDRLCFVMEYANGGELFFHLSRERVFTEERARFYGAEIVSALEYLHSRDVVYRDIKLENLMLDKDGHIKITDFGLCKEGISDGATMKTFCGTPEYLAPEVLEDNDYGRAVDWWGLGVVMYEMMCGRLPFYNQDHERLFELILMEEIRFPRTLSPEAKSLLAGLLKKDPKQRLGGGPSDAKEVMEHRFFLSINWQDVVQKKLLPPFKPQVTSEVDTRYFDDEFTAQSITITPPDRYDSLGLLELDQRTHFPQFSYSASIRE
Sequence of Ribosomal protein S6 kinase alpha-5 (Homo sapiens) (O75582 whole entry, looked up): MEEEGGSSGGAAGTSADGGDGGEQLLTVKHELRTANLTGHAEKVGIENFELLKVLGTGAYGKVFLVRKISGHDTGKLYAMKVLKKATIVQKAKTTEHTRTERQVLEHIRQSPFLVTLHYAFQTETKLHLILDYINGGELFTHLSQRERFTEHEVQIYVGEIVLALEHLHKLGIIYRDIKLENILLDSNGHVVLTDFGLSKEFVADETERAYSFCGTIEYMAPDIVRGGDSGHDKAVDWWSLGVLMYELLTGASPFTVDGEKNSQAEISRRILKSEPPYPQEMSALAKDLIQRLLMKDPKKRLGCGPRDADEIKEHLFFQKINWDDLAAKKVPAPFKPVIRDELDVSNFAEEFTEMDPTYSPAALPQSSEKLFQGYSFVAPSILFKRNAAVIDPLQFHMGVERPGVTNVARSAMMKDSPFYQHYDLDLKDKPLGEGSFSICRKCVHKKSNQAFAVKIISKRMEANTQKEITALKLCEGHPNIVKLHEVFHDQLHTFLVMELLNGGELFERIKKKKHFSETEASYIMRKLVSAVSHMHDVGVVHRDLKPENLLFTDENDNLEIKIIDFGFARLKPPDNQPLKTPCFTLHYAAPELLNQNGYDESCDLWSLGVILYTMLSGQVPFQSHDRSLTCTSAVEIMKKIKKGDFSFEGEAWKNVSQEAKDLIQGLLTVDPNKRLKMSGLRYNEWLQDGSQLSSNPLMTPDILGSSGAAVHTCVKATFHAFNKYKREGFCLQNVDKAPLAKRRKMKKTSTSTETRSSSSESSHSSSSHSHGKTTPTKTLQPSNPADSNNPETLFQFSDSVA
Sequence of Serine/threonine-protein kinase MRCK beta (Homo sapiens) (Q9Y5S2 whole entry): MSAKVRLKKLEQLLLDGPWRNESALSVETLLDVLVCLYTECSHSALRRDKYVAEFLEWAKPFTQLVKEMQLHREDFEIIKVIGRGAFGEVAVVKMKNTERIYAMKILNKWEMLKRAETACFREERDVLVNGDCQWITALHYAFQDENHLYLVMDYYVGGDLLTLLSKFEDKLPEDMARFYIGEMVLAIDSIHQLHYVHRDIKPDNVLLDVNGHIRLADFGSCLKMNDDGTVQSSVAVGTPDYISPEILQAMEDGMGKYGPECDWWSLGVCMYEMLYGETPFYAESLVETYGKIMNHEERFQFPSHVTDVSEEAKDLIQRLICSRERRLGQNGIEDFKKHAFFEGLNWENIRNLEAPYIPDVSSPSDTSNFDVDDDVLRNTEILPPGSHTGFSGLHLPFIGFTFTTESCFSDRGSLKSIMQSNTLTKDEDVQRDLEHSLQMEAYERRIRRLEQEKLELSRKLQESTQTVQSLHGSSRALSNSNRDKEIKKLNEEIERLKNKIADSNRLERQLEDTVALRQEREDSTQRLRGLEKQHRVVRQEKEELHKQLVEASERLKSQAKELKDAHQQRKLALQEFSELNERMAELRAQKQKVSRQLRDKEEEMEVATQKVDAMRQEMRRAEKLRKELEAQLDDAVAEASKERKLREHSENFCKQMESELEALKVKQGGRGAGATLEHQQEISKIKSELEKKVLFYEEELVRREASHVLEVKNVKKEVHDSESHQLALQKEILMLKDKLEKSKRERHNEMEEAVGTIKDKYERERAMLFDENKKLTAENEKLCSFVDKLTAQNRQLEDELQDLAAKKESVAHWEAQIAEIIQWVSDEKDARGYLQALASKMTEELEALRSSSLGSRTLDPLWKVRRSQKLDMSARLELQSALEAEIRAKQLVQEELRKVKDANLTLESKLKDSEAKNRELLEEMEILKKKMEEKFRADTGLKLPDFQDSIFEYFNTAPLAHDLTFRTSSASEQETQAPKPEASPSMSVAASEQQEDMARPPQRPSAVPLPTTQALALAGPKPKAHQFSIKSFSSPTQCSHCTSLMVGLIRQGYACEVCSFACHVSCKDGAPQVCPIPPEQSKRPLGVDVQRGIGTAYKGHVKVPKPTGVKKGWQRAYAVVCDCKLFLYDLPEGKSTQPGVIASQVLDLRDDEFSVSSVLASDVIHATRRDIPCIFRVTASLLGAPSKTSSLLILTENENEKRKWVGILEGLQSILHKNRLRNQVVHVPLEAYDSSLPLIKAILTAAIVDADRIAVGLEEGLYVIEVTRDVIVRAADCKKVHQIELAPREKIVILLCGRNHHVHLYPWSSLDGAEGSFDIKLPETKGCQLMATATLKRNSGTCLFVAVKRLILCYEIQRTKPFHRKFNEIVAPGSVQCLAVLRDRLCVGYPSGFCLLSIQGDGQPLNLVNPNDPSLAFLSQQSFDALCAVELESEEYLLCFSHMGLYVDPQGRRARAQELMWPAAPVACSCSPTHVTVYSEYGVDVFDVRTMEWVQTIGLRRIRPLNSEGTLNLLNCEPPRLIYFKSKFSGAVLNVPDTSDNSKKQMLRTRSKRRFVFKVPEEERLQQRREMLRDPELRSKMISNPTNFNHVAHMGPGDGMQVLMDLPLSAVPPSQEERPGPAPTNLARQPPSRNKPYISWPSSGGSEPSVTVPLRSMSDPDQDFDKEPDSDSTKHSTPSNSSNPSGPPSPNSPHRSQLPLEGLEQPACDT
Sequence of RAC-gamma serine/threonine-protein kinase (Homo sapiens) (Q9Y243 whole entry): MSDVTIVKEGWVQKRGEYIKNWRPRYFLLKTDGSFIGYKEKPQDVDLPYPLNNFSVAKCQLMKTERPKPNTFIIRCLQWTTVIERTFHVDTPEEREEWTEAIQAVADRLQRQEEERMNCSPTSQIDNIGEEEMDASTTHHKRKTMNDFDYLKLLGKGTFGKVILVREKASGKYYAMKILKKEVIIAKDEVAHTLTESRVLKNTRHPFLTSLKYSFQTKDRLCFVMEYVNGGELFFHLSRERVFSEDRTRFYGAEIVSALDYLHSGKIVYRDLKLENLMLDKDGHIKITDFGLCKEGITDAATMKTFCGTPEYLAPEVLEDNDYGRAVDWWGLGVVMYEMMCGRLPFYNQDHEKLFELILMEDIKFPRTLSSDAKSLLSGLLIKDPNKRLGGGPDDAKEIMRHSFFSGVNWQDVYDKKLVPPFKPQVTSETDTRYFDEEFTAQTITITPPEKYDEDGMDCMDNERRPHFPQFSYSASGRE

Regarding `c1ccc(-c2n[nH]cc2-c2ccnc(-c3ccc(OCCn4ccnc4)cc3)c2)nc1`, the inhibition in assay [1] is -1.55%; in [2] it was 0.14%; in [3] it was -0.98%; in assay [4], 0.73%; in [5], -0.34%; in assay [6] it was 1.01%. Further, the inhibition in [7] was 1.73%; in assay [8], 4.13%; in [9], -0.12%; in assay [10], 4.02%; in assay [11] it was -0.22%; in assay [12] it was -0.54%. For the same compound, the inhibition is 1.02% in [13]; 2.11% in assay [14]; -4.46% in [15]; -0.29% in assay [16]; 0.76% in assay [17]; 3.98% in [18]. Further, the inhibition is 0.32% in assay [19] and 0.33% in [20].
As to `Cc1c2ccc(N(C)c3ccnc(Nc4cccc(S(N)(=O)=O)c4)n3)cc2nn1C`, the inhibition was -2.15% in [1]; -4.81% in [2]; -2.16% in assay [3]; -3.49% in assay [4]; -0.07% in assay [5]; -4.61% in [6]. The inhibition is -0.96% in assay [7]; 1.02% in [8]; 3.31% in assay [9]; 8.97% in assay [10]; -0.27% in [11]; 0.18% in [12]. In addition, the inhibition stood at 0.8% in assay [13]; 0.18% in assay [14]; 2.9% in [15]; 1.29% in [16]; 2.14% in [17]; 5.76% in assay [18]. The inhibition amounted to 2.59% in assay [19] and 2.64% in assay [20].
Consider `CN1CCC(n2cnc(-c3ccc(F)cc3)c2-c2ccnc(NCCO)n2)CC1`, for which the inhibition in assay [1] was 0.7%; in [2], 1.07%; in assay [3] it was 1.3%; in assay [4] it was 1.3%; in assay [5], 1.33%; in assay [6], 2.14%. Besides, the inhibition in assay [7] came to 4.71%; in [8] it was 6.12%; in assay [9], 4.41%; in assay [10], 7.73%; in [11], 0.14%; in assay [12] it was 2.92%. Besides, the inhibition was -1.48% in [13]; 0.28% in assay [14]; 3.35% in [15]; 4.7% in assay [16]; 1.86% in assay [17]; 4.02% in assay [18]. The inhibition in assay [19] was determined as 0.69%; in assay [20] it was 1.98%.
For `COc1ccc2ncn(-c3cc(O[C@H](C)c4ccccc4C(F)(F)F)c(C(N)=O)s3)c2c1`, the inhibition was -0.49% in assay [1]; -0.66% in [2]; -0.92% in [3]; -0.19% in assay [4]; 0.16% in assay [5]; 0.41% in [6]. For the same compound, the inhibition in [7] is -0.28%; in assay [8] it was 1.33%; in [9], -1.81%; in assay [10], 5.21%; in assay [11] it was -0.19%; in assay [12], 2.79%. Further, the inhibition in [13] was 0.61%; in assay [14], 2.31%; in assay [15] it was -0.46%; in assay [16] it was -0.11%; in assay [17] it was 0.7%; in assay [18], 2.33%. In addition, the inhibition is 0.7% in assay [19] and -0.16% in assay [20].
In the case of `CCCNc1cccc(-n2ncc3c(N/N=C/c4ccncc4)ncnc32)c1`, the inhibition in [1] was 0.34%; in [2], -0.51%; in [3], 0.22%; in assay [4] it was -0.08%; in [5], -0.05%; in assay [6] it was -1.08%. In addition, the inhibition in assay [7] was 3.49%; in [8], 3.97%; in assay [9] it was 2.68%; in assay [10], 4.45%; in assay [11], 1.31%; in assay [12], 5.18%. Further, the inhibition was -0.11% in assay [13]; 0.92% in assay [14]; -4.25% in assay [15]; -2.6% in [16]; 1.74% in assay [17]; 2.6% in assay [18]. Besides, the values for the inhibition in [19] and in [20] were 1.2% and 8.74%, respectively.
For `COc1ccc(Nc2ncc(-c3ccccc3)o2)cc1OC`, the inhibition in assay [1] was -0.43%; in assay [2], 0%; in [3], -0.16%; in assay [4], 0.11%; in [5] it was -0.29%; in [6], 1.24%. The inhibition in assay [7] is -1.81%; in assay [8], -1.23%; in assay [9], -1.93%; in assay [10], 1.56%; in [11] it was 0.45%; in assay [12], 2.02%. Moreover, the inhibition in assay [13] was 0.74%; in [14] it was 1.74%; in [15] it was 0.37%; in [16], 1.73%; in [17] it was 1.03%; in assay [18] it was 4.59%. Besides, the inhibition in [19] was determined as 1.51%; in assay [20], 2.28%.

Values taken from ChEMBL document CHEMBL1961873, “Compounds: GSK PKIS; Assays: Nanosyn kinase panel” (2012).
